IkB sig inh: inhibitors of IkB signaling in ABC-DLBCL cells; ABC-DLBCL IkBa-CBG/CBR dual luciferase ratio, 4 h; response scale: scaled: untreated 0%, proteasome inhibitor 100%; 0.04% of 110,000 active; Potency, µM (top dose mostly 57.1 µM); active = well fitted curve in the direction sought with a large enough effect in the signal ratio, not every such curve was filed as active; inconclusive = small, poorly fitted or top-dose-only effect, or a change in a side signal; the % refers to the signal ratio;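 also: the direction sought is a rising ratio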
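In this assay, an IκBα–CBG68 fusion accumulates when IKK-driven degradation is blocked; native CBR normalizes for cell number. OCI-Ly3 cells were treated 4 h with compound and doxycycline, then green and red light read after Chroma-Glo addition.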
p53ts 32C kill: p53ts cell cytotoxicity, permissive temperature; H1299-p53A138V at 32C, ATP luminescence viability, 24 h; Potency, µM (top dose mostly 46.1 µM), actives largely listed as cytotoxic; 0.93% of 130,000 active; AID 924; also: nearly all actives have a fitted effect of over 55% in size
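Cells: H1299 p53ts (A138V), 600/well, pre-incubated 16–30 h at 37C. Cpd up to 46 uM, 24 h, 32C. Readout: ATPlite luminescence, 20 min RT. Normalization: DMSO vs tamoxifen 100 uM. AC50 by Hill equation.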
p53ts 39C tox: cytotoxicity in p53ts cells at nonpermissive temperature; H1299-p53A138V viability at 39C, ATP luminescence, 24 h; Potency, µM (doses to about 46.1 µM), hits mostly cytotoxic; 1.5% of 130,000 active; AID 902; also: nearly all actives have a fitted effect of over 55% in size
Imprint erasure: genomic imprint erasure induction | mouse ES Peg3-LacZ reporter, beta-gal luminescence, 40 h | Potency, µM (top dose mostly 60.7 µM), actives largely listed as activators | 0.02% of 110,000 active | AID 1948
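Imprint erasure is scored as LacZ activity from the silenced maternal Peg3 allele in feeder-free female ES cells cultured 40 h with LIF. Luminescence is normalized to in-plate negative controls and fitted to the Hill equation.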
Numbers stand for hits; 0 = inactive; ? = inconclusive; - = no result given; ! = a repeat was not active; [ ] = remark or other dose. Only some compounds are listed: those with a hit (about 1.7% of all), similar ones and a draw of the others. Unless noted, calls follow the shape of the dose curve; as a rule, active = well fitted curve in the direction sought with a large enough effect; inconclusive = small, poorly fitted or top-dose-only effect, or another doubt; inactive = no such curve, though single readings can be large; an effect the other way counts as inactive or inconclusive.

SMILES | IkB sig inh | p53ts 32C kill | p53ts 39C tox | Imprint erasure
Cc1ccc(C)c(Nc2nn3c(=O)c4ccc(C(=O)NCc5cccs5)cc4nc3s2)c1 | ? | 15.8µM | ? | 0[10.9 µM]
COc1cccc(-c2nccc(NCc3ccccc3)n2)c1 | 0[11.4 µM] | 20µM | 12.6µM | 0
CN1CCN([C@@H]2Cc3ccccc3Sc3ccc(Cl)cc32)CC1 | 0 | 20µM | 15.8µM | -
CC(C)(C)NS(=O)(=O)c1ccc2nc(NC(=O)c3cccnc3)sc2c1 | ? | 0 | 0 | 0[10.9 µM]
CCc1ccc(S(=O)(=O)c2cn(CC)c3cc(N4CCOCC4)c(F)cc3c2=O)cc1 | - | 0 | - | -
COc1ccc(CNc2ncncc2-c2ccc(N(C)C)cc2)c(OC)c1 | 0[11.4 µM] | 0 | 0 | 0
COc1ccc(N(Cc2ccccc2)C(=O)c2nc(S(C)(=O)=O)ncc2Cl)cc1 | ? | 7.9µM | 4µM | 0[10.9 µM]
Cc1cnc(CNc2ncncc2-c2ccc(N(C)C)cc2)cn1 | 0[11.4 µM] | 0 | 0 | 0
COc1ccc2c(c1OC)C(Cc1ccccc1)N1CCc3cc4c(cc3C1=C2)OCO4 (centres undefined) | - | 0 | 0 | 0
FC(F)(F)c1cccc(-n2cc(-c3ccccc3)c3c(N4CCCCC4)ncnc32)c1 | ? | 0 | 0 | 0[10.9 µM]
O=C(O)c1ccc(N[C@H](c2ccccc2)c2ccc3cccnc3c2O)cc1 | 0[11.4 µM] | 0[9.22 µM] | ? | 0[10.9 µM]
CCOc1ccc(C(=O)Nc2cc(C)on2)cc1 | 0 | 2.5µM | 3.2µM | 0
Cc1ccc(Cn2c(SCC(=O)NCc3ccccc3)nc3ccsc3c2=O)cc1 | 0 | 0 | 16µM | 0[10.9 µM]
COc1ccc(-c2cn3cc(C)ccc3n2)cc1OC | 0 | 10µM | 13µM | 0
CCn1cnc2cc(NC(=O)c3ccco3)ccc21 | - | 12.6µM | 8.91µM | -
O=C(Nc1ccc(F)cc1F)c1c2c(nc3ccccc13)C(=O)N(C1CCCCC1)C2 | ? | 0 | ? | 0[10.9 µM]
CN(C)c1ccc(N/C=C/C(=O)c2ccccc2)cc1 | ? | 5.01µM | 12.6µM | 0
O=[N+]([O-])c1cc(Cc2cc([N+](=O)[O-])c3cccnc3c2O)c(O)c2ncccc12 | 5µM | 0[9.22 µM] | 0[9.22 µM] | 0[10.9 µM]
CCN(CC)c1ccc2cc(-c3nc4ccccc4[nH]3)c(=O)oc2c1 | 0 | 0.316µM | 0.398µM | 0
CCCCNC(=O)CCC(=O)NNc1nc2ccccc2c2nc(-c3ccccc3)nn12 | 0 | 0 | 12.6µM | ?
CCSc1nnc(NC(=O)c2ccccn2)s1 | ? | 10µM | 10µM | 0
O=C(c1cc2ccccc2o1)c1cccs1 | 0 | 0 | 0 | 0
CCc1nn2c(=O)cc(COC(=O)c3ccccc3NC(=O)COc3ccccc3C)nc2s1 | ? | 0 | 0 | 0[10.9 µM]
CN=c1scc(C)n1/N=C/c1ccc2c(c1)OCO2 | ? | 5µM | 5µM | 0
O=C1C(c2ccncc2)=C(O)c2ccccc21 | ? | 3.2µM | 6.3µM | ?
SMILES | IkB sig inh | p53ts 32C kill | p53ts 39C tox | Imprint erasure
CC1(COc2ccc(C[C@H]3SC(=O)NC3=O)cc2)CCCCC1 | ? | ? | 40µM | 0
COc1ccc(OCC(=O)Nc2cccc(OC)c2)cc1 | ? | 0 | 0 | 0
CCc1ccc(OCC(=O)Nc2ccc3c(c2)c2ccccc2n3CC)c(Br)c1 | 0 | 0 | 13µM | 0[10.9 µM]
COc1cccc(CNc2cc(C)nc3nc(-c4ccc(C)cc4)nn23)c1 | ? | ? | 7.9µM | 0[10.9 µM]
CCOc1ccc(NC(=O)c2nn(C)c3c2COc2ccccc2-3)cc1 | 0 | 0 | 0 | 0[10.9 µM]
CCOC(=O)CSc1nc2c(c(=O)n1-c1ccc(OC)cc1)SCC2 | 0 | 1.26µM | 1.26µM | 0
CCCCc1ccc(-c2ccc(Br)cc2)nc1 | - | 0 | 0 | -
c1ccc(Nc2nc(-c3ccoc3)nc3ccccc23)cc1 | 0[11.4 µM] | 0 | 0 | 3.98µM
CC(C)c1ccc(Nc2c(-c3ccccc3O)nc3cnccn23)cc1 | ? | ? | 5.01µM | 0[10.9 µM]
COCc1cc(C)nc2sc3c(c12)NC(c1ccccc1C(=O)O)N(c1cccc(C(F)(F)F)c1)C3=O (centres undefined) | 0 | 0 | 0 | 0[10.9 µM]
COc1ccc(CCNC(=O)CCCn2c(=O)c3ccccc3n(Cc3c(C)cc(C)cc3C)c2=O)cc1OC | 0 | 0 | 0 | 0[10.9 µM]
CN1CCN(C2Cc3ccccc3Sc3ccc(S)cc32)CC1 (centres undefined) | - | - | - | 0
CCN1CCN(c2cc(C)c3cc(NC(=O)Cc4ccc(OC)c(OC)c4)ccc3n2)CC1 | 0 | 0 | 0 | 0
O=C(Nc1ccc2oc(-c3cc(Br)ccc3Cl)nc2c1)c1ccc2ccccc2c1 | 0 | ? | 13µM | 0[10.9 µM]
Clc1cccc(-c2nnc(-c3ccccc3)o2)c1 | ? | 10µM | 13µM | 0
O=C1c2ccccc2-c2onc3ccc(NCCCn4ccnc4)c1c23 | 0 | 0 | ? | 0
O=C(Nc1ccc2oc(-c3ccccc3F)nc2c1)c1ccc2c(c1)OCCO2 | ? | 13µM | 0 | 0
Cn1c(O)c(N=N/C(=N/c2ccccn2)c2ccccn2)c2cc(Br)ccc21 | - | 0 | 0 | -
O=C(Nc1ccccc1C(F)(F)F)c1cc2ccccn2n1 | 0 | 10µM | 7.94µM | 0[10.9 µM]
COc1ccc(/C=C/C(=O)c2cccs2)c(OC)c1 | - | 16µM | 5µM | 0
CN(C)S(=O)(=O)c1ccc2nc(NC(=O)c3cccnc3)sc2c1 | 0 | 15.8µM | ? | 0
COc1cc(/C=N/NC(=O)c2cc(-c3ccccc3)n[nH]2)ccc1O | - | 0 | 0 | -
OC[C@@H]1O[C@@H](n2cnc3c(NCc4ccco4)ncnc32)[C@H](O)[C@H]1O | 0[11.4 µM] | - | - | -
COc1cccc(NC(=O)CSc2nnc(-c3cc(C)n(-c4ccccc4)c3C)o2)c1 | ? | 0 | 20µM | 0
Cc1nc2ncnn2c(N2CCCC(C(=O)Nc3ccc4c(c3)CCC4)C2)c1C (centres undefined) | ? | 0 | 0 | 0
SMILES | IkB sig inh | p53ts 32C kill | p53ts 39C tox | Imprint erasure
NC(=NC1C2CC3CC(C2)CC1C3)Nc1ccc(I)cc1 (centres undefined) | 0 | 0 | 25µM | 0
CCc1ccc(S(=O)(=O)c2nnn3c2nc(Nc2ccc(NC(C)=O)cc2)c2sccc23)cc1 | 0 | ? | 13µM | 0[10.9 µM]
CCCCC(CC)CO (centres undefined) | 0 | 0[1.84 µM] | 0 | 0
CC1(C)CCC[C@@]2(C)[C@@H]1CC[C@]1(C)OC(=O)C[C@@H]21 | 0[11.4 µM] | - | - | -
O=C1OC2(CCCCC2)OC(=O)C1=CNc1ccc2c(c1)OCO2 | 0 | 0 | 0 | 0
Cc1cccc(NC(=O)c2cc(-c3ccc4c(c3)OCCO4)on2)c1 | ? | 1µM | 1µM | 0[10.9 µM]
CCCn1ccc2c(OCC(=O)Nc3ccc(F)cc3F)cccc2c1=O | ? | 0 | 0 | 0[10.9 µM]

Source: PubChem BioAssay
